Laboratory results from the supplement of paper PMC10849652.
The full data set covers some 8,800 targets. This sample favours those with a hit. About 0.5% of all pairs of compound and target were hits. Values without a mark were called inactive.

Tests used:
Test in all cases: log2 fold change, soluble protein after heating vs DMSO (PISA); higher = thermal stabilisation; K562 lysate, 10 uM; active = over 0.2 and 3.5 SD of the protein, either way, in both replicates (recomputed)
erlotinib = compound: C#Cc1cccc(Nc2ncnc3cc(OCCOC)c(OCCOC)cc23)c1 [erlotinib]
Summary of the method: (§1)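 A 30 min treatment with 10 μM compound was applied to crude K562 extract at 1 mg/mL protein in PBS pH 7.4 with 1 mM MgCl2. Heating for 3 min spanned 48°C-58°C, after which aliquots were pooled, adjusted to 0.5% NP-40 at 4°C and spun at 21,000xg for 90 min. TMTpro 16plex LC-MS/MS of the supernatant, with channel sums equalised, gave values recorded as log-two fold change in thermal stability against solvent controls, from duplicates.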

[1] = compound: C/C(=N\NC(=O)C1=CC(=CC=C1)S(=O)(=O)N2CCOCC2)/C3=C(C=CC(=C3)Cl)O
Summary of the method: as §1

[2] = compound: C1=CC(=CC=C1C2=NC3=C(N2)C=C(C=C3)C(=O)N)OC4=CC=C(C=C4)Cl
Summary of the method: as §1

[3] = compound: C1=CC2=C(C=CC(=C2)/C=C\3/C(=O)NC(=NCC4=CC=CS4)S3)N=C1
Summary of the method: as §1

[4] = compound: C1=CC2=NC=CN=C2C=C1/C=C/3\C(=O)NC(=O)S3
Summary of the method: as §1

[5] = compound: C1=CC=C(C=C1)C2=NC(=C(N2)C3=CC=NC=C3)C4=CC(=C(C=C4)Cl)O
Summary of the method: as §1

[6] = compound: C1=CC=C2C(=C1)C3=NNC4=CC=CC(=C43)C2=O
Summary of the method: as §1

[7] = compound: C1CCN(C1)C(=O)NC2=CC=CC(=C2)NC3=NC=C(C(=N3)NCCC4=CN=CN4)Br
Summary of the method: as §1

[8] = compound: C1CN(CCC1(CC2=CC=C(C=C2)Cl)N)C3=NC=NC4=C3C=CN4
Summary of the method: as §1

IRAK-1-4 Inhibitor I = compound: C1COCCN1CCN2C3=CC=CC=C3N=C2NC(=O)C4=CC(=CC=C4)[N+](=O)[O-] [IRAK-1-4 Inhibitor I]
Summary of the method: as §1

Chain of UniProt Q96BM9 (Q96BM9 whole entry, looked up): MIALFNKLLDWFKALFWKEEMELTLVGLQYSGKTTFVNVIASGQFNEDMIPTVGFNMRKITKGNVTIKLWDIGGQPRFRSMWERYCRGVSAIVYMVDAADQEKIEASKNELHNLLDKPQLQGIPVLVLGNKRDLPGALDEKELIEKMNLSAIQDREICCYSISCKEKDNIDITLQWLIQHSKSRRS
Chain of UniProt O43865 (O43865 whole entry, looked up): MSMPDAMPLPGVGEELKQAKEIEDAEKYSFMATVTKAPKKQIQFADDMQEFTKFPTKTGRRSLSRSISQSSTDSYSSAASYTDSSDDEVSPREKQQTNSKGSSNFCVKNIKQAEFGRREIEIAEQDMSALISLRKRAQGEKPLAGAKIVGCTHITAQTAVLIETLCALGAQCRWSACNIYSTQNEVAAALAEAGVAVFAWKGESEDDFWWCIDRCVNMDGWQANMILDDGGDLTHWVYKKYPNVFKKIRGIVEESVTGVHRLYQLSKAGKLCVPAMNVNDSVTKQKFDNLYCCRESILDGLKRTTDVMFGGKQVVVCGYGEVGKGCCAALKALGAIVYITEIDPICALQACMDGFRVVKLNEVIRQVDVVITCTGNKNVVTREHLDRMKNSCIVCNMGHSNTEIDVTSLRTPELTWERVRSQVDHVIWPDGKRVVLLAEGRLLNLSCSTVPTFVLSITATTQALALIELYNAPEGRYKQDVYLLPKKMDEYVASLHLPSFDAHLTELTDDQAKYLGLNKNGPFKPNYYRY
Chain of UniProt O00170 (O00170 whole entry, looked up): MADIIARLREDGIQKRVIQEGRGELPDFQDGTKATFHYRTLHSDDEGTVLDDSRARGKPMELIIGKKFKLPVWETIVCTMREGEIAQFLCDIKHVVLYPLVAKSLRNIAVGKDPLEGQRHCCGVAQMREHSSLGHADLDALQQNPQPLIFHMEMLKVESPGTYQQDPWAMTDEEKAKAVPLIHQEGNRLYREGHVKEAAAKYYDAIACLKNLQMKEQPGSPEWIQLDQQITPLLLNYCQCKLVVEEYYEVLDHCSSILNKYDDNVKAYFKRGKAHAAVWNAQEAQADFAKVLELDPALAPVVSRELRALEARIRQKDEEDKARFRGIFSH
Chain of UniProt P27695 (P27695 whole entry, looked up): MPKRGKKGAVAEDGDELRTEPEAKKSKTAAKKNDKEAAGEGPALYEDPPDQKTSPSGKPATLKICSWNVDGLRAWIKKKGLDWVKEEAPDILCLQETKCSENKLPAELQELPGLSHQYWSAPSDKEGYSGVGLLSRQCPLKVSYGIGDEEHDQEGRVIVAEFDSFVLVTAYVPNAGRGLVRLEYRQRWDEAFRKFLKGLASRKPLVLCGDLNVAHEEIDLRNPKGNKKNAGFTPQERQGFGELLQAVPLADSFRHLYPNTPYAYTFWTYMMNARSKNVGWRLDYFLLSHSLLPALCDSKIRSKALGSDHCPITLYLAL
Chain of UniProt Q6P1M9 (Q6P1M9 whole entry, looked up): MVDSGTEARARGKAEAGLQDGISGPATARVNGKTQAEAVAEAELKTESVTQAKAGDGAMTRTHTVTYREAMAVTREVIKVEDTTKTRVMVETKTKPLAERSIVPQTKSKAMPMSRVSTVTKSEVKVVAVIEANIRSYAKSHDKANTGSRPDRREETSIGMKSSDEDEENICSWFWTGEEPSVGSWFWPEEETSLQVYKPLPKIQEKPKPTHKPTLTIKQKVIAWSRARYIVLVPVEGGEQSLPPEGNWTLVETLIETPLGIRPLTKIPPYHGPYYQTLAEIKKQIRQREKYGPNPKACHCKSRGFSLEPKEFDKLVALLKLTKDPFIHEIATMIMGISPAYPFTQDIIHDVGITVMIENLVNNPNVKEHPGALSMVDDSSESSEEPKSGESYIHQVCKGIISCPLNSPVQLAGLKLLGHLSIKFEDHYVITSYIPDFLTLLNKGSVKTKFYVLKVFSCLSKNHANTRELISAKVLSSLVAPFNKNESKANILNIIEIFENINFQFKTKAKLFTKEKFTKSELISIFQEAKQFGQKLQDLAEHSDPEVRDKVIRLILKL
Chain of UniProt O43182 (O43182 whole entry, looked up): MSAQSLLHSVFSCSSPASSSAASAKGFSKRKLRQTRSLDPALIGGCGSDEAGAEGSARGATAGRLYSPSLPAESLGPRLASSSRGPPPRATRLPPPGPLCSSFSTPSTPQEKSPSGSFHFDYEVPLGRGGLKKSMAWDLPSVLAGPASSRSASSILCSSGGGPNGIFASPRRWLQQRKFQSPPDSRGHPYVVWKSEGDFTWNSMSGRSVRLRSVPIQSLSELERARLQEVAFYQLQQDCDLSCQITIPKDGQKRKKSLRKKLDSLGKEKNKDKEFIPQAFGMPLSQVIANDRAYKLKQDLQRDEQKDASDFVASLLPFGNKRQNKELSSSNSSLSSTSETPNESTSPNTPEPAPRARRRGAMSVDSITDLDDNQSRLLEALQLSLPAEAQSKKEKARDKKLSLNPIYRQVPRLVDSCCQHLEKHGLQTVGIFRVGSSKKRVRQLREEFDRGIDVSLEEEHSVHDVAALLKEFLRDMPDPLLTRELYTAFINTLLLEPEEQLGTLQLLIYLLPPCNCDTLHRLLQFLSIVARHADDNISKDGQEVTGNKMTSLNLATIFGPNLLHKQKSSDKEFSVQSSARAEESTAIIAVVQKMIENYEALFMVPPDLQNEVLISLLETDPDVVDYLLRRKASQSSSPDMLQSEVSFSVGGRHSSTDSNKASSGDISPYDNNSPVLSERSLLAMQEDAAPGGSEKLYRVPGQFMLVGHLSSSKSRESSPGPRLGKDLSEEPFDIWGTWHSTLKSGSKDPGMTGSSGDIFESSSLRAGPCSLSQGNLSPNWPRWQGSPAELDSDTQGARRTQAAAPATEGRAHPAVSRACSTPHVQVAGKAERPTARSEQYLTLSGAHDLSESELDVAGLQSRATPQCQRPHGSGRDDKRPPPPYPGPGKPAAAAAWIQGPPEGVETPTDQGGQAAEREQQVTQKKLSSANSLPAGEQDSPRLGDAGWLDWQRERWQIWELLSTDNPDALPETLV
Chain of UniProt Q9UJX3 (Q9UJX3 whole entry, looked up): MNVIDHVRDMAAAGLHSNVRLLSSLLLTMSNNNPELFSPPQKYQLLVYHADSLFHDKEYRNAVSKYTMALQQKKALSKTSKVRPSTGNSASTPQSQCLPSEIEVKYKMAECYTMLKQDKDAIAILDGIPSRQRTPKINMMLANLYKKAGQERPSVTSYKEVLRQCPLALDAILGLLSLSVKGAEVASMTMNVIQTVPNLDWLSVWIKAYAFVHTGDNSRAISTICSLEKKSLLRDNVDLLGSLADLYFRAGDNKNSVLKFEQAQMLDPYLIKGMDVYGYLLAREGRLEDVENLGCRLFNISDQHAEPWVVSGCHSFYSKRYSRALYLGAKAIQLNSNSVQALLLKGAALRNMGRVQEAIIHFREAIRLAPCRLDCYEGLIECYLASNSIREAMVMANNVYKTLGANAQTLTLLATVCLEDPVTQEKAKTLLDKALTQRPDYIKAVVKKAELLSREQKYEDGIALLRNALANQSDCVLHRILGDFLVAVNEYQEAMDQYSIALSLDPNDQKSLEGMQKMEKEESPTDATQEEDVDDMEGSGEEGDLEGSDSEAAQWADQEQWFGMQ
Chain of UniProt Q99943 (Q99943 whole entry, looked up): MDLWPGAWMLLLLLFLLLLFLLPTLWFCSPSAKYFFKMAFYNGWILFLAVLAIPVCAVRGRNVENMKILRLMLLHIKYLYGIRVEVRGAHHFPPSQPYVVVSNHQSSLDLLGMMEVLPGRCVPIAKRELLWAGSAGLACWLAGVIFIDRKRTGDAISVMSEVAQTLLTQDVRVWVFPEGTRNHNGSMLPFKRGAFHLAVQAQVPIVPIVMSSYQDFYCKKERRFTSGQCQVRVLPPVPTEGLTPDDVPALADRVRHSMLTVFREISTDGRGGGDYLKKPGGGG
Chain of UniProt Q9ULX6 (Q9ULX6 whole entry, looked up): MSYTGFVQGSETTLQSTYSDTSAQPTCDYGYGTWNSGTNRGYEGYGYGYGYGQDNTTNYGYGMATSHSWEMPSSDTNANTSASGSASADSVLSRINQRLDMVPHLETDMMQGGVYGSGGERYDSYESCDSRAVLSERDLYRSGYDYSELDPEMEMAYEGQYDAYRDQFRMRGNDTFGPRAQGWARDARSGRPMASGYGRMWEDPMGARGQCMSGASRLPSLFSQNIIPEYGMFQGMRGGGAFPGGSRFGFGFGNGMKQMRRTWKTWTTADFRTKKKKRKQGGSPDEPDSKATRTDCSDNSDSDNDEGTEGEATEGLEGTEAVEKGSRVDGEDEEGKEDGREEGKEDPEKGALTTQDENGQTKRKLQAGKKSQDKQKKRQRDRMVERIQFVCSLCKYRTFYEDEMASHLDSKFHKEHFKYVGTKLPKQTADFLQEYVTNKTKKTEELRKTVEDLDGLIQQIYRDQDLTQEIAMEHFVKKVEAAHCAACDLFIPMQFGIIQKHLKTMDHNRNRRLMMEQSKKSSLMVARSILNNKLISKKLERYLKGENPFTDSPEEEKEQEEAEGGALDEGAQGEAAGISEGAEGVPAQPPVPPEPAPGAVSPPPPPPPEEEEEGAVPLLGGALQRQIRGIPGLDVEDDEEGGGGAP
Chain of UniProt P52895 (P52895 whole entry, looked up): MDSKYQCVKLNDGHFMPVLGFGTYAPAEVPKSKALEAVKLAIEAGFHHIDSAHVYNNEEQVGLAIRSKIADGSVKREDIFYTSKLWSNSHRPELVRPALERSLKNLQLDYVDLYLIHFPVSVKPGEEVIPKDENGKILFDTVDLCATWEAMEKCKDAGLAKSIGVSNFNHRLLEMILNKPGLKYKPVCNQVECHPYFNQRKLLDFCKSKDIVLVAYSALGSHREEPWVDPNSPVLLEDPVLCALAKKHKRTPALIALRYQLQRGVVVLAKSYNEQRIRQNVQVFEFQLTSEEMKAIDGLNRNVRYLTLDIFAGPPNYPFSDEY

| Target | log2 fold change (erlotinib) | log2 fold change [1] | log2 fold change [2] | log2 fold change [3] | log2 fold change [4] | log2 fold change [5] | log2 fold change [6] | log2 fold change [7] | log2 fold change [8] | log2 fold change (IRAK-1-4 Inhibitor I) |
| --- | --- | --- | --- | --- | --- | --- | --- | --- | --- | --- |
| ALDH1L2 (UniProt Q3SY69) | 0.005 | 0.025 | 0.011 | 0.037 | -0.02 | -0.004 | -0.064 | -0.018 | 0.024 | -0.011 |
| AIP (UniProt O00170) | -0.006 | -0.032 | -0.015 | -0.004 | -0.012 | 0.018 | 0.026 | -0.002 | 0.016 | -0.012 |
| ADD1 isoform 4 (UniProt P35611) | -0.016 | -0.059 | 0.011 | 0.089 | -0.088 | -0.081 | -0.025 | 0.028 | -0.009 | 0.093 |
| ARHGAP21 (UniProt Q5T5U3) | -0.013 | -0.182 | -0.025 | -0.098 | -0.214 | -0.018 | -0.137 | -0.118 | -0.018 | 0.056 |
| AKAP8L (UniProt Q9ULX6) | 0.061 | 0.093 | 0.032 | 0.002 | 0.017 | 0 | -0.022 | 0.029 | -0.032 | -0.002 |
| ARHGAP6 (UniProt O43182) | 0.013 | -0.145 | -0.04 | 0.061 | 0.07 | 0.041 | -0.005 | -0.016 | 0.037 | 0.015 |
| ABHD17A isoform 2 (UniProt Q96GS6) | -0.016 | -0.046 | 0.081 | 0.025 | 0.022 | -0.009 | -0.07 | -0.023 | 0.025 | 0.006 |
| ACTG1 (UniProt I3L4N8) | 0.118 | 0.163 | -0.016 | 0.029 | -0.2 | 0.054 | -0.207 | -0.142 | -0.143 | -0.013 |
| ARAF (UniProt P10398) | -0.002 | -0.129 | -0.018 | 0.014 | -0.046 | 0.067 | 0.03 | 0.012 | -0.049 | -0.02 |
| ASNS (UniProt P08243) | 0.024 | 0.067 | -0.019 | -0.007 | 0.017 | -0.023 | -0.018 | 0.016 | 0.038 | 0.011 |
| ARFGAP1 (UniProt Q8N6T3) | -0.028 | -0.209 | -0.025 | 0.005 | 0.029 | -0.039 | -0.025 | -0.018 | 0.002 | 0.038 |
| AGPAT1 (UniProt Q99943) | 0.012 | 0.027 | -0.145 | 0.05 | 0.028 | -0.023 | -0.01 | -0.019 | 0.01 | 0.036 |
| ARGLU1 (UniProt Q9NWB6) | -0.008 | 0.069 | -0.039 | 0.009 | -0.034 | -0.057 | -0.002 | 0.003 | -0.047 | 0.025 |
| ACADS (UniProt P16219) | -0.013 | 0.021 | -0.013 | 0.062 | -0.012 | 0.001 | -0.046 | 0.01 | 0.027 | 0.017 |
| ALDH1A1 (UniProt P00352) | -0.048 | 0.044 | -0.054 | 0.048 | 0.008 | -0.033 | 0.132 | 0.027 | 0.012 | -0.029 |
| ALG8 (UniProt Q9BVK2) | 0.022 | -0.102 | -0.082 | 0.018 | 0.016 | -0.062 | -0.001 | 0.053 | 0.012 | -0.007 |
| ARL8A (UniProt Q96BM9) | -0.223 | -0.039 | 0.176 | 0.157 | 0.036 | 0 | -0.041 | 0.026 | 0.028 | 0.091 |
| APEX1 (UniProt P27695) | 0.026 | 0.011 | -0.011 | 0.016 | 0 | 0.004 | -0.072 | 0 | 0.003 | -0.007 |
| AFF1 isoform 2 (UniProt P51825) | -0.001 | -0.085 | 0.027 | 0.071 | -0.068 | -0.007 | -0.041 | -0.002 | 0.005 | 0.021 |
| AP3D1 isoform 5 (UniProt O14617) | -0.013 | -0.004 | -0.006 | 0.011 | 0.001 | -0.007 | -0.015 | -0.015 | -0.001 | -0.003 |
| ALG3 (UniProt Q92685) | 0.19 | -0.117 | -0.12 | -0.037 | 0.056 | -0.016 | -0.182 | -0.103 | -0.037 | 0.019 |
| AKAP11 (UniProt Q9UKA4) | 0.114 | 0.232 | 0.037 | 0.095 | 0.016 | 0.059 | -0.361 (active) | -0.064 | 0.017 | -0.071 |
| AKR1C2 (UniProt P52895) | 0.03 | -0.167 | 0.005 | 0.015 | 0.006 | 0.013 | -0.046 | -0.033 | 0.006 | -0.024 |
| ALDH6A1 (UniProt Q02252) | -0.03 | 0.064 | -0.04 | -0.068 | -0.179 | 0.043 | -0.031 | -0.022 | 0.015 | 0.024 |
| ABL1 isoform 2 (UniProt P00519) | 0.026 | -0.005 | -0.013 | 0.026 | -0.027 | 0.033 | -0.022 | -0.035 | 0.015 | -0.01 |
| ARMCX5 (UniProt Q6P1M9) | -0.08 | 0.047 | -0.004 | 0.157 | 0.001 | 0.03 | -0.35 (active) | 0.075 | -0.039 | -0.08 |
| ANAPC7 (UniProt Q9UJX3) | -0.001 | 0.006 | 0.002 | 0.024 | -0.016 | 0.003 | 0.027 | 0 | -0.017 | 0.005 |
| AARS2 (UniProt Q5JTZ9) | 0.013 | -0.047 | -0.05 | 0.004 | -0.013 | 0.005 | -0.026 | -0.008 | 0.038 | -0.024 |
| AHCYL1 (UniProt O43865) | -0.015 | 0.018 | -0.034 | -0.009 | -0.006 | 0.008 | -0.073 | -0.024 | 0.009 | 0.007 |
